From PubChem BioAssay
Active and inactive are the calls of the source. Rule as the data show it, unless noted: active = nuclear beta-catenin stimulation mostly above about 4.2% (no sharp cut-off); inactive = mostly below about 10%.

How the values were obtained:
[1] = survival rescue of mitochondrial mutant cells in low glucose, primary screen, MELAS cybrids, Rieske KO mouse fibroblasts, CellTiter-Glo (AID 1508586;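 active = mean z-score across replicates of 1.96 or higher in either the MELAS or the Rieske mutant cell line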;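 also: z relative to plate mean and SD of compound and empty wells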)
[2] = stimulators of nuclear beta-catenin in C2C12, primary screen, imaging, WNT3A-conditioned medium, mouse C2C12, NPC library (AID 1117326); settings: stronger effect = higher value; also: reference of the scale not given here
[3] = stimulators of insulin release from INS-1E, primary screen, cell-based, 5 mM glucose, NPC library (AID 1117329;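 active = compound raises insulin release from rat beta cells at 5 mM glucose, no numeric limit stated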; also: reference of the scale not given here); settings: rat INS-1E insulin secretion, at 10 µM, stronger effect = higher value
[4] = growth inhibition of GSK3B-pretreated HCT116 cells – cell-based, CellTiter-Glo, 0.2 to 20 µM (AID 1117336;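 active = compounds lowering colon cancer cell viability after pretreatment blocking the GSK3B kinase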); settings: HCT116 viability after GSK3B inhibitor, at 20 µM, stronger effect = higher value
[5] = inhibition of endothelial tube formation, primary screen, imaging, VEGF stimulated, CD31 staining, tube area, NPC library (AID 1117340;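 active = compound that reduces growth-factor-driven endothelial tube area in a mixed cell culture, no cutoff stated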); settings: VEGF-stimulated ADSC/ECFC co-culture, at 10 µM, stronger effect = higher value
[6] = glucagon-like peptide 1 release enhancers, primary assay, NCI-H716 cell line, NPC library (AID 1117341;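 active = compound raises GLP1 secretion from the human gut endocrine cells, with no numeric limit stated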; also: reference of the scale not given here); settings: NCI-H716 cells, at 10 µM, stronger effect = higher value
[7] = HCT116 colon cancer cell growth inhibition, primary screen, CellTiter-Glo luminescence, NPC library (AID 1117342;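 active = compounds that lower survival of HCT116 colon cancer cells in the luminescence readout, no numeric limit stated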); settings: at 20 µM (top of the series)
[8] = CellTiter-Glo luminescent readout of SW480 viability loss, NPC library primary (AID 1117343;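 active = compounds that lower viability of the colon cancer cells in the luminescence readout, with no numeric limit stated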); settings: CellTiter-Glo luminescence; at 20 µM (top of the series)
[9] = decreased DLD-1 cellular survival, CellTiter-Glo luminescent readout, NPC compound collection, primary HTS (AID 1117346;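 active = compounds that lower survival of DLD-1 colon cancer cells in the luminescence readout, no cutoff given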); settings: DLD-1 viability, CellTiter-Glo luminescence; at 20 µM (top of the series)

CNC(=O)Oc1cc(C)c(/C=C/c2cncc(C(=O)NC)c2)c(C)c1
0.0985: z-score ([1]; Rieske KO mouse fibroblast survival, CellTiter-Glo 72 h)
inactive: z-score ([1]; MELAS cybrid survival, CellTiter-Glo 48 h, stronger effect = higher value) -0.555

COC(=O)c1cncn1C(C)c1ccccc1 (configuration not stated)
inactive: nuclear beta-catenin stimulation ([2]; at 10 µM) -0.2% | insulin secretion stimulation [3] 1% | viability decrease [4] 1.8% | tube area decrease [5] -14.8% | GLP1 secretion stimulation [6] 1.6% | inhibition of viability [7] -8.6% | viability decrease (inhibition) [8] 24.4% | viability decrease (inhibition) [9] 20.5%
0.1%: nuclear beta-catenin stimulation ([2]; stimulation, at 2 µM)

CCC(=O)O[C@@H]1C=C2CCC3C(CCC4(C)C3CC[C@@H]4OC(=O)CC)C2CC1 (some centres not stated)
inactive: nuclear beta-catenin stimulation ([2]; at 10 µM) -0.9% | insulin secretion stimulation [3] 4.8% | viability decrease [4] 7.6% | tube area decrease [5] -11.8% | GLP1 secretion stimulation [6] -4.4% | inhibition of viability [7] 21.4% | viability decrease (inhibition) [8] 13.2% | viability decrease (inhibition) [9] 9.9%
1.3%: nuclear beta-catenin stimulation ([2]; stimulation, at 2 µM)

O=C1c2ccccc2C(=O)C1C(=O)C(c1ccccc1)c1ccccc1
active: viability decrease [4] 91.3% | tube area decrease [5] 78.8% | viability decrease (inhibition) [8] 120% | viability decrease (inhibition) [9] 99.3%
inactive: nuclear beta-catenin stimulation ([2]; at 10 µM) 0.3% | insulin secretion stimulation [3] -2.2% | GLP1 secretion stimulation [6] -5% | inhibition of viability [7] 44.8%
-0.1%: nuclear beta-catenin stimulation ([2]; stimulation, at 2 µM)

CC(C)(C)NCC(O)c1cc(Cl)c(N)c(C(F)(F)F)c1 (configuration not stated)
1%: nuclear beta-catenin stimulation ([2]; stimulation, at 2 µM)
inactive: nuclear beta-catenin stimulation ([2]; at 10 µM) 0.4% | insulin secretion stimulation [3] -1.6% | viability decrease [4] -16.8% | tube area decrease [5] -0.3% | GLP1 secretion stimulation [6] -2.3% | inhibition of viability [7] 10.6% | viability decrease (inhibition) [8] 5.9% | viability decrease (inhibition) [9] -1.7%

CCOC(=O)NC(O)C(Cl)(Cl)Cl (configuration not stated)
2.2%: nuclear beta-catenin stimulation ([2]; stimulation, at 2 µM)
inactive: nuclear beta-catenin stimulation ([2]; at 10 µM) -0.2% | insulin secretion stimulation [3] 0.3% | viability decrease [4] -4.2% | tube area decrease [5] -20.4% | GLP1 secretion stimulation [6] 0.8% | inhibition of viability [7] -2.5% | viability decrease (inhibition) [8] 16.2% | viability decrease (inhibition) [9] 4.55%

COC1CC(=C(c2cccs2)c2cccs2)C[N+](C)(C)C1 (configuration not stated)
inactive: nuclear beta-catenin stimulation ([2]; at 10 µM) -1.6% | insulin secretion stimulation [3] 0.1% | viability decrease [4] -13.9% | tube area decrease [5] 10.1% | GLP1 secretion stimulation [6] -0.6% | inhibition of viability [7] 8.3% | viability decrease (inhibition) [8] -2.9% | viability decrease (inhibition) [9] -0.4%
1.1%: nuclear beta-catenin stimulation ([2]; stimulation, at 2 µM)

O=C(CCl)c1ccc(Cl)cc1Cl
inactive: insulin secretion stimulation [3] 4.4% | GLP1 secretion stimulation [6] -6.4%
45.6%: nuclear beta-catenin stimulation ([2]; stimulation, at 2 µM)
active: nuclear beta-catenin stimulation ([2]; at 10 µM) 3.3% | viability decrease [4] 66.2% | tube area decrease [5] 104% | inhibition of viability [7] 88.3% | viability decrease (inhibition) [8] 91.8% | viability decrease (inhibition) [9] 64.8%

C[C@@]12CCCCC[C@@H](Cc3ccc(O)cc31)[C@H]2N
0.1%: nuclear beta-catenin stimulation ([2]; stimulation, at 2 µM)
inactive: nuclear beta-catenin stimulation ([2]; at 10 µM) -0.5% | insulin secretion stimulation [3] 11.2% | viability decrease [4] -4.1% | tube area decrease [5] 8.5% | GLP1 secretion stimulation [6] -2.3% | inhibition of viability [7] 13.4% | viability decrease (inhibition) [8] 6.4% | viability decrease (inhibition) [9] -12.5%

CCCCCCCCCCCCNCCNCCNCC(=O)O
active: nuclear beta-catenin stimulation ([2]; at 10 µM) 92.8% | viability decrease [4] 98.8% | tube area decrease [5] 74.7% | inhibition of viability [7] 99.3% | viability decrease (inhibition) [8] 100% | viability decrease (inhibition) [9] 101%
1.1%: nuclear beta-catenin stimulation ([2]; stimulation, at 2 µM)
inactive: insulin secretion stimulation [3] -0.3% | GLP1 secretion stimulation [6] 2.6%

C[C@]12CCC(=O)C=C1C=C[C@@H]1[C@H]2CC[C@@]2(C)[C@@H]1CC[C@@]2(O)CCC(=O)O
0%: nuclear beta-catenin stimulation ([2]; stimulation, at 2 µM)
inactive: nuclear beta-catenin stimulation ([2]; at 10 µM) -1.1% | insulin secretion stimulation [3] -2.4% | viability decrease [4] -15.4% | tube area decrease [5] 2% | GLP1 secretion stimulation [6] 0.9% | inhibition of viability [7] 3.7% | viability decrease (inhibition) [8] -2% | viability decrease (inhibition) [9] -7.2%

Cc1ccc([N+](=O)[O-])[c]2c1[O][Hg]2
66.9%: nuclear beta-catenin stimulation ([2]; stimulation, at 2 µM)
active: nuclear beta-catenin stimulation ([2]; at 10 µM) 20.9% | insulin secretion stimulation [3] 87.1% | viability decrease [4] 99.5% | tube area decrease [5] 105% | GLP1 secretion stimulation [6] 64.6% | inhibition of viability [7] 100% | viability decrease (inhibition) [8] 134% | viability decrease (inhibition) [9] 103%

CNC(=O)Oc1cccc2ccccc12
inactive: nuclear beta-catenin stimulation ([2]; at 10 µM) 7.6% | insulin secretion stimulation [3] 1.3% | viability decrease [4] 0.5% | GLP1 secretion stimulation [6] -5.4% | inhibition of viability [7] 5% | viability decrease (inhibition) [9] 16.3%
0.4%: nuclear beta-catenin stimulation ([2]; stimulation, at 2 µM)
active: tube area decrease [5] 41.9% | viability decrease (inhibition) [8] 114%

C1CN2CCC1CC2
3.2%: nuclear beta-catenin stimulation ([2]; stimulation, at 2 µM)
inactive: nuclear beta-catenin stimulation ([2]; at 10 µM) 0.4% | insulin secretion stimulation [3] 1.5% | viability decrease [4] -7.5% | tube area decrease [5] 9.8% | GLP1 secretion stimulation [6] 6.5% | inhibition of viability [7] 4% | viability decrease (inhibition) [8] 4.8% | viability decrease (inhibition) [9] 3.1%

C[C@]12CC[C@H]3[C@@H](CCC4=CC(=O)CC[C@@H]43)[C@@H]1CC[C@@H]2OC(=O)CCc1ccco1
active: tube area decrease [5] 47.2%
1%: nuclear beta-catenin stimulation ([2]; stimulation, at 2 µM)
inactive: nuclear beta-catenin stimulation ([2]; at 10 µM) 2.9% | insulin secretion stimulation [3] 2.5% | viability decrease [4] -67% | GLP1 secretion stimulation [6] -3.2% | inhibition of viability [7] 23.6% | viability decrease (inhibition) [8] 37.2% | viability decrease (inhibition) [9] 14.9%

COP(=S)(OC)Oc1ccc(S(N)(=O)=O)cc1
1.1%: nuclear beta-catenin stimulation ([2]; stimulation, at 2 µM)
inactive: nuclear beta-catenin stimulation ([2]; at 10 µM) 0.4% | insulin secretion stimulation [3] -1.7% | viability decrease [4] -4.35% | tube area decrease [5] -30.3% | GLP1 secretion stimulation [6] 1.6% | inhibition of viability [7] -18.1% | viability decrease (inhibition) [8] 4.3% | viability decrease (inhibition) [9] -0.7%
